Test results as given in the supplement of paper PMC10849652.
Of roughly 7,900 targets only a part is listed; those with a hit were picked by preference. About 0.6% of all pairs of compound and target were hits. Unmarked numbers belong to inactive results.

These targets were tested with NCC(=O)Nc1ccc(-n2nc(C(F)(F)F)cc2-c2ccc3c(ccc4ccccc43)c2)cc1 (assay: log2 fold change, soluble protein after heating vs DMSO (PISA); higher = thermal stabilisation; K562 cells, 10 uM, 30 min; active = over 0.2 and 3.5 SD of the protein, either way, in both replicates (recomputed)).
Outline: (§1)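 K562 cells (2×10^6 cells/mL) were treated with 10 μM compound for 30 min, and aliquots were heated for 3 min over 48°C-58°C. Pooled aliquots were extracted in PBS with 0.5% NP-40 at 4°C, and the supernatant after 21,000xg for 90 min was measured by TMTpro 16plex LC-MS/MS with channel sums equalised. Reported thermal stability, relative to control samples and from duplicates, is a log2 fold change.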

Sequence of UniProt Q96LJ8 (Q96LJ8 whole entry, looked up): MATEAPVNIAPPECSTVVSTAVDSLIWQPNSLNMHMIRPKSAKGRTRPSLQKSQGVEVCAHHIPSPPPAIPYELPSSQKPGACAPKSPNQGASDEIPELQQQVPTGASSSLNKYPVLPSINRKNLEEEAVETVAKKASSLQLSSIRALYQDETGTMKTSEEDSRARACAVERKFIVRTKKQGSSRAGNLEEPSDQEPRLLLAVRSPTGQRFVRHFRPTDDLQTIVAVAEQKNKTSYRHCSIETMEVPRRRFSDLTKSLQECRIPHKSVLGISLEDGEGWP
Sequence of UniProt O43156 (O43156 whole entry, looked up): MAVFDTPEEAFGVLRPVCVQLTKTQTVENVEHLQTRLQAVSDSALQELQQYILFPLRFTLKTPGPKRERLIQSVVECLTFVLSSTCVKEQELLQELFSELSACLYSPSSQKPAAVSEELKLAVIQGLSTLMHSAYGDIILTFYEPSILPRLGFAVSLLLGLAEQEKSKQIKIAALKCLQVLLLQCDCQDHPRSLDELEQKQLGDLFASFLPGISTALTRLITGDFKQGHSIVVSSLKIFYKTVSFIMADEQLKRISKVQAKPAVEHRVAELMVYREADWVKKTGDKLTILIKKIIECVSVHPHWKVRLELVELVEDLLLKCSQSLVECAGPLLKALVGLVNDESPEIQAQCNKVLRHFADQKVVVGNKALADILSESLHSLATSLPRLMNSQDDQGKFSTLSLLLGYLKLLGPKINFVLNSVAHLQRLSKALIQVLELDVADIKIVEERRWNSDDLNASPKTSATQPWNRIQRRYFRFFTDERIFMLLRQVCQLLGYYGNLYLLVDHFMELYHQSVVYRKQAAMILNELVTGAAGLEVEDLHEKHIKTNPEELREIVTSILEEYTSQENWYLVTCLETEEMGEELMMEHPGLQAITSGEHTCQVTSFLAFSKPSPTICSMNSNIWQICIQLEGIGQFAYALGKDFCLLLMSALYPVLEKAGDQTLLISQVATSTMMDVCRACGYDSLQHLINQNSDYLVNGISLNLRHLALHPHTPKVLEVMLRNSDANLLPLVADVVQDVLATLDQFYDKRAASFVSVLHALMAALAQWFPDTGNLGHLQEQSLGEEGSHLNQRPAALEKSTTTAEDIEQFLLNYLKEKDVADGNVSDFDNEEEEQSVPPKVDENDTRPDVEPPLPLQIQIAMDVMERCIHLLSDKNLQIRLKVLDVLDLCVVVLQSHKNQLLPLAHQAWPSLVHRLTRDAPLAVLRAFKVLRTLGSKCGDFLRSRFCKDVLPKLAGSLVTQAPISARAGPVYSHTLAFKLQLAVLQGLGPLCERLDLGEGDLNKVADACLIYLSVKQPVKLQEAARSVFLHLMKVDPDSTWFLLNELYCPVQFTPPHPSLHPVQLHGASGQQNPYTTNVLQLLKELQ
Sequence of UniProt Q9NX61 (Q9NX61 whole entry, looked up): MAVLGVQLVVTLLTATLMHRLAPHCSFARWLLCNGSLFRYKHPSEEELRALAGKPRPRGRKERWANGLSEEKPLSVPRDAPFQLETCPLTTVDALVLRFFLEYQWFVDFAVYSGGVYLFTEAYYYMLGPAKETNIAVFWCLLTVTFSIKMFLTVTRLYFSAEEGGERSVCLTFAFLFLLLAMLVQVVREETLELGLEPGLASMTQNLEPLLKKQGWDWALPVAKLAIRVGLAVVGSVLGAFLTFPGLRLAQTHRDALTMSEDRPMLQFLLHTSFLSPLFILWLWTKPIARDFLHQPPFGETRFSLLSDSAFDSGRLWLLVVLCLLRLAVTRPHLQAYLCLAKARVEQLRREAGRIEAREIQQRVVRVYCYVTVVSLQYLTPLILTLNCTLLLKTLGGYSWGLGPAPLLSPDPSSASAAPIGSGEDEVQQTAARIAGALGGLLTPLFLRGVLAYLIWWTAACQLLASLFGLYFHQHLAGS
Sequence of UniProt Q8NEZ2 (Q8NEZ2 whole entry, looked up): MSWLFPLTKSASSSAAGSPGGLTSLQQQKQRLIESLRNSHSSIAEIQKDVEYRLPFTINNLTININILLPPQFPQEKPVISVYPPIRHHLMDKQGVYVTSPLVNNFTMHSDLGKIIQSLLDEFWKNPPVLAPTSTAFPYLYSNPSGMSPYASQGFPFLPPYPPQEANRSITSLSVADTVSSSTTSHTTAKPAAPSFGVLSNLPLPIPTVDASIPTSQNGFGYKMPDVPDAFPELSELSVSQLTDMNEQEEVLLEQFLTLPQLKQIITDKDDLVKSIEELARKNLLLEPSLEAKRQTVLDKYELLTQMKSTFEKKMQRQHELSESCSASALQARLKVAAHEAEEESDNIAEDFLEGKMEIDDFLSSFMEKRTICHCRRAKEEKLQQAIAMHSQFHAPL
Sequence of UniProt Q7Z7E8 (Q7Z7E8 whole entry, looked up): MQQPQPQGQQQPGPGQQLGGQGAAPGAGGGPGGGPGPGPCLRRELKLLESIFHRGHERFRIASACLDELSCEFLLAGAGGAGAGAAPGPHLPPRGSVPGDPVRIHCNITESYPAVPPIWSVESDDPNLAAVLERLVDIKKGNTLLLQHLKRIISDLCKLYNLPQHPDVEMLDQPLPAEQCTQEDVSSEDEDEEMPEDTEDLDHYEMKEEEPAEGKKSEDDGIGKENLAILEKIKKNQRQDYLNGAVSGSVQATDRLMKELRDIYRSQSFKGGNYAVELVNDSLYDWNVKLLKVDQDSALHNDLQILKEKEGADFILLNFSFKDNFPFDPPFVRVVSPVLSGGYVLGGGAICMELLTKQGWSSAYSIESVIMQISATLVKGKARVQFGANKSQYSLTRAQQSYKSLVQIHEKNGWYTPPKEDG
Sequence of UniProt Q9NX01 (Q9NX01 whole entry, looked up): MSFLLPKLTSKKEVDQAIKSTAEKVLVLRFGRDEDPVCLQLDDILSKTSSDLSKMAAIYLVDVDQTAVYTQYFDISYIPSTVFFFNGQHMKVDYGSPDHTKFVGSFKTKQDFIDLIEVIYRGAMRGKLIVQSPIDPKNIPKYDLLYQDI
Sequence of UniProt Q9H4I3 (Q9H4I3 whole entry, looked up): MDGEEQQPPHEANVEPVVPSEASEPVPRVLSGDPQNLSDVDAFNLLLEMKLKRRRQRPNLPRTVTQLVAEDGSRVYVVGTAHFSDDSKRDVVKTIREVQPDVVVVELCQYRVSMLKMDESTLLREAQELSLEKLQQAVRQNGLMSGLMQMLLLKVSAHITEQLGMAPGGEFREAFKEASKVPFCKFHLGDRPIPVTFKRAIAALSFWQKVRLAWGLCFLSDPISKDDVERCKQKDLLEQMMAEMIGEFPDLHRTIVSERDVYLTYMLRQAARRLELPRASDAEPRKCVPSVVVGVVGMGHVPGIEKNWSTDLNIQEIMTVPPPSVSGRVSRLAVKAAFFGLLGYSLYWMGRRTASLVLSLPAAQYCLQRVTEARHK
Sequence of UniProt Q16763 (Q16763 whole entry, looked up): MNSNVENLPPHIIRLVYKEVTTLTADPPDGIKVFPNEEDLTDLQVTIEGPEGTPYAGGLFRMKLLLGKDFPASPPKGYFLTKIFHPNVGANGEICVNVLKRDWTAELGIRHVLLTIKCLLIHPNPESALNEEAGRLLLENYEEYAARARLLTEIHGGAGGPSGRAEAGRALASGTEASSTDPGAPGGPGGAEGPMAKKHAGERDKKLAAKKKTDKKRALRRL
Sequence of UniProt Q9BQB6 (Q9BQB6 whole entry, looked up): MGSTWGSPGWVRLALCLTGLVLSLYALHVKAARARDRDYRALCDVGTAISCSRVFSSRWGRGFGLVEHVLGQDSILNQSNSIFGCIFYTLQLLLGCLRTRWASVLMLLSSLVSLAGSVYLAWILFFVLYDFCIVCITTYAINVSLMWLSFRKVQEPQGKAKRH
Sequence of UniProt Q86XT9 (Q86XT9 whole entry, looked up): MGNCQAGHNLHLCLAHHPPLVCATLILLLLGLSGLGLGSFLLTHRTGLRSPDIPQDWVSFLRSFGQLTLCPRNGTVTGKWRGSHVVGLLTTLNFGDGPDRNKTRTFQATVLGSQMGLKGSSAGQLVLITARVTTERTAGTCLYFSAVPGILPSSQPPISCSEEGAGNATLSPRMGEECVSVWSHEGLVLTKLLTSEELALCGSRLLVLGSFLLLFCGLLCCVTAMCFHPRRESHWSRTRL
Sequence of UniProt Q9UK41 (Q9UK41 whole entry, looked up): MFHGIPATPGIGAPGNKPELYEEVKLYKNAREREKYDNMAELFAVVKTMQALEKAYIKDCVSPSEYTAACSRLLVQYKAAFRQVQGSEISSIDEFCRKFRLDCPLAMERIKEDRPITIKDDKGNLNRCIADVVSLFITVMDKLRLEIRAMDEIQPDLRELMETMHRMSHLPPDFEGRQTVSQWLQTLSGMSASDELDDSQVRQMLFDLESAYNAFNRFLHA
Sequence of UniProt O95857 (O95857 whole entry, looked up): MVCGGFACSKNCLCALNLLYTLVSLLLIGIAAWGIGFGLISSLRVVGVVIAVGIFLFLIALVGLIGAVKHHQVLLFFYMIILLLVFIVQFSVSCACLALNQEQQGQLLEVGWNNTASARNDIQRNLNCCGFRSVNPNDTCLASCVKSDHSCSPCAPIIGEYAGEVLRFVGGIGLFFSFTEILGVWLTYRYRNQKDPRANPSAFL
Sequence of UniProt Q9NUM4 (Q9NUM4 whole entry, looked up): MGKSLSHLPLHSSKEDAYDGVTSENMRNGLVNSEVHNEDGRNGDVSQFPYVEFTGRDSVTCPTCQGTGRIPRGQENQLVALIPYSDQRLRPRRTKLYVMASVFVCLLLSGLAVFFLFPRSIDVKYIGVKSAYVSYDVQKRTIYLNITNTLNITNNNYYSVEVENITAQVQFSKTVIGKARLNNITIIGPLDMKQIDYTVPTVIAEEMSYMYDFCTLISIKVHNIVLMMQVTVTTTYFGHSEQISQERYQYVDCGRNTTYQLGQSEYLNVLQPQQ
Sequence of UniProt Q5U3C3 (Q5U3C3 whole entry, looked up): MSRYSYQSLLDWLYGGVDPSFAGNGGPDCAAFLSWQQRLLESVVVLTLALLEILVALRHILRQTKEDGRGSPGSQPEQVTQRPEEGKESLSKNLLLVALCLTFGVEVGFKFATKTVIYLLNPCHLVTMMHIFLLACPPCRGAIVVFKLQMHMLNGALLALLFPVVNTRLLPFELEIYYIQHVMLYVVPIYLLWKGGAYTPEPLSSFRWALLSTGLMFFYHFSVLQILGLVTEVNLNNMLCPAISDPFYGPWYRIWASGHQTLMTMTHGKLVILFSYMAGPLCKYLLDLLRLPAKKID

Question: For TXNL4B (UniProt Q9NX01), which log2 fold change is on record?
Answer: 0.709 (active)

Question: How did the log2 fold change turn out when UBE2S (UniProt Q16763) was run?
Answer: -0.086

Question: For VKORC1 (UniProt Q9BQB6), which log2 fold change is on record?
Answer: -0.114

Question: TMEM161A (UniProt Q9NX61) was tested. Which log2 fold change did it give?
Answer: -0.101

Question: VWA3B isoform 6 (UniProt Q502W6) was tested. Which log2 fold change did it give?
Answer: -0.059

Question: For VPS37A (UniProt Q8NEZ2), which log2 fold change is on record?
Answer: -0.051

Question: For TTI1 (UniProt O43156), which log2 fold change is on record?
Answer: -0.022

Question: For UBE2Q1 (UniProt Q7Z7E8), which log2 fold change is on record?
Answer: -0.012

Question: For TRABD (UniProt Q9H4I3), which log2 fold change is on record?
Answer: 0.157

Question: For UBXN10 (UniProt Q96LJ8), which log2 fold change is on record?
Answer: -0.426 (active)

Question: With TMEM219 (UniProt Q86XT9) as the target, how does the log2 fold change read?
Answer: 0.036

Each target was assayed with Nc1ccccc1NC(=O)c1ccc(CNC(=O)OCc2cccnc2)cc1 [entinostat] in the same assay as above.
Outline: as §1

Question: For TRIM44 (UniProt Q96DX7), which log2 fold change is on record?
Answer: -0.048

Question: Which log2 fold change does the source give for TRIM23 (UniProt P36406) here?
Answer: -0.01

Question: For VPS28 (UniProt Q9UK41), which log2 fold change is on record?
Answer: 0.064

Question: Which log2 fold change does the source give for UBE2D1 (UniProt P51668) here?
Answer: -0.168

Question: With TMEM268 isoform 3 (UniProt Q5VZI3) as the target, how does the log2 fold change read?
Answer: 0.059

Question: Which log2 fold change does the source give for WASHC2A (UniProt Q641Q2) here?
Answer: -0.038

Question: For TMEM179B (UniProt Q7Z7N9), which log2 fold change is on record?
Answer: 0.04

Question: UBE4B isoform 4 (UniProt O95155) was tested. Which log2 fold change did it give?
Answer: 0.019

Question: How did the log2 fold change turn out when TRAPPC6B (UniProt Q86SZ2) was run?
Answer: 0.066

Question: For TMEM9B (UniProt Q9NQ34), which log2 fold change is on record?
Answer: 0.025

Question: Which log2 fold change does the source give for TSPAN13 (UniProt O95857) here?
Answer: -0.109

Question: With TMEM8A (UniProt Q9HCN3) as the target, how does the log2 fold change read?
Answer: -0.485

Question: With WEE1 (UniProt P30291) as the target, how does the log2 fold change read?
Answer: 0.47

Question: Which log2 fold change does the source give for UNC119B (UniProt A6NIH7) here?
Answer: 0.012

Question: How did the log2 fold change turn out when TRIM4 (UniProt Q9C037) was run?
Answer: 0.03

Question: Which log2 fold change does the source give for UBIAD1 (UniProt Q9Y5Z9) here?
Answer: -0.076

Question: Which log2 fold change does the source give for USP48 isoform 8 (UniProt Q86UV5) here?
Answer: 0.351

Question: How did the log2 fold change turn out when TMEM164 (UniProt Q5U3C3) was run?
Answer: -0.112

Question: UFM1 isoform 2 (UniProt P61960) was tested. Which log2 fold change did it give?
Answer: -0.012

Question: How did the log2 fold change turn out when TUT4 (UniProt Q5TAX3) was run?
Answer: 0.004

Question: How did the log2 fold change turn out when TMEM41A (UniProt Q96HV5) was run?
Answer: -0.027

Question: Which log2 fold change does the source give for TMEM184C (UniProt Q9NVA4) here?
Answer: -0.218

Question: How did the log2 fold change turn out when XIAP (UniProt P98170) was run?
Answer: 0.009

Question: For TMEM106B (UniProt Q9NUM4), which log2 fold change is on record?
Answer: 0.008

Question: Which log2 fold change does the source give for TXNL4B (UniProt Q9NX01) here?
Answer: -0.024

Question: How did the log2 fold change turn out when UBE2S (UniProt Q16763) was run?
Answer: -0.026

Question: Which log2 fold change does the source give for VKORC1 (UniProt Q9BQB6) here?
Answer: 0.025

Question: TMEM161A (UniProt Q9NX61) was tested. Which log2 fold change did it give?
Answer: 0.049

Question: With VPS37A (UniProt Q8NEZ2) as the target, how does the log2 fold change read?
Answer: 0.121

Question: TTI1 (UniProt O43156) was tested. Which log2 fold change did it give?
Answer: 0

Question: For UBE2Q1 (UniProt Q7Z7E8), which log2 fold change is on record?
Answer: 0.03

Question: For TRABD (UniProt Q9H4I3), which log2 fold change is on record?
Answer: -0.022

Question: UBXN10 (UniProt Q96LJ8) was tested. Which log2 fold change did it give?
Answer: -0.069

Question: Which log2 fold change does the source give for TMEM219 (UniProt Q86XT9) here?
Answer: 0.052

These targets were tested with O=C(CCCCCCC(=O)Nc1ccccc1)NO [vorinostat] in the same assay as above.
Outline: as §1

Question: With TRIM44 (UniProt Q96DX7) as the target, how does the log2 fold change read?
Answer: 0.015

Question: Which log2 fold change does the source give for TRIM23 (UniProt P36406) here?
Answer: 0.06

Question: How did the log2 fold change turn out when VPS28 (UniProt Q9UK41) was run?
Answer: 0.052

Question: With UBE2D1 (UniProt P51668) as the target, how does the log2 fold change read?
Answer: 0.164

Question: How did the log2 fold change turn out when TMEM268 isoform 3 (UniProt Q5VZI3) was run?
Answer: 0.162

Question: Which log2 fold change does the source give for WASHC2A (UniProt Q641Q2) here?
Answer: 0.024

Question: With TMEM179B (UniProt Q7Z7N9) as the target, how does the log2 fold change read?
Answer: -0.156

Question: UBE4B isoform 4 (UniProt O95155) was tested. Which log2 fold change did it give?
Answer: 0.023

Question: With TRAPPC6B (UniProt Q86SZ2) as the target, how does the log2 fold change read?
Answer: 0.013

Question: How did the log2 fold change turn out when TMEM9B (UniProt Q9NQ34) was run?
Answer: 0.051

Question: For TSPAN13 (UniProt O95857), which log2 fold change is on record?
Answer: 0.002

Question: Which log2 fold change does the source give for TMEM8A (UniProt Q9HCN3) here?
Answer: -0.077

Question: For WEE1 (UniProt P30291), which log2 fold change is on record?
Answer: 0.05

Question: For UNC119B (UniProt A6NIH7), which log2 fold change is on record?
Answer: -0.055

Question: How did the log2 fold change turn out when TRIM4 (UniProt Q9C037) was run?
Answer: -0.03

Question: For UBIAD1 (UniProt Q9Y5Z9), which log2 fold change is on record?
Answer: -0.075

Question: USP48 isoform 8 (UniProt Q86UV5) was tested. Which log2 fold change did it give?
Answer: 0.178

Question: With TMEM164 (UniProt Q5U3C3) as the target, how does the log2 fold change read?
Answer: 0.139

Question: With UFM1 isoform 2 (UniProt P61960) as the target, how does the log2 fold change read?
Answer: -0.057

Question: TUT4 (UniProt Q5TAX3) was tested. Which log2 fold change did it give?
Answer: -0.032

Question: For UBAP2L (UniProt F8W726), which log2 fold change is on record?
Answer: -0.033

Question: How did the log2 fold change turn out when TMEM41A (UniProt Q96HV5) was run?
Answer: 0.09

Question: For TMEM184C (UniProt Q9NVA4), which log2 fold change is on record?
Answer: 0.08

Question: With XIAP (UniProt P98170) as the target, how does the log2 fold change read?
Answer: 0.053

Question: TMEM106B (UniProt Q9NUM4) was tested. Which log2 fold change did it give?
Answer: -0.023

Question: How did the log2 fold change turn out when TXNL4B (UniProt Q9NX01) was run?
Answer: 0.02

Question: For UBE2S (UniProt Q16763), which log2 fold change is on record?
Answer: 0.002

Question: VKORC1 (UniProt Q9BQB6) was tested. Which log2 fold change did it give?
Answer: -0.034

Question: For TMEM161A (UniProt Q9NX61), which log2 fold change is on record?
Answer: 0.006

Question: VWA3B isoform 6 (UniProt Q502W6) was tested. Which log2 fold change did it give?
Answer: 0.076

Question: Which log2 fold change does the source give for VPS37A (UniProt Q8NEZ2) here?
Answer: 0.113

Question: Which log2 fold change does the source give for TTI1 (UniProt O43156) here?
Answer: 0.142

Question: UBE2Q1 (UniProt Q7Z7E8) was tested. Which log2 fold change did it give?
Answer: 0.084

Question: With TRABD (UniProt Q9H4I3) as the target, how does the log2 fold change read?
Answer: 0.009

Question: UBXN10 (UniProt Q96LJ8) was tested. Which log2 fold change did it give?
Answer: 0.136

Question: With TMEM219 (UniProt Q86XT9) as the target, how does the log2 fold change read?
Answer: 0.389 (active)
